# Test results published in PubChem BioAssay (NCI).
# About 83,000 compounds went through this panel and 20% of them were active in at least one assay; those are over-represented in the sample as a whole.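 Results are percent growth after 48 hours of single-concentration exposure. 100 means growth as in untreated cells, lower positive values show inhibition; negative values down to -100 show cell death.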 Values without a mark were called inactive. Activity calls are given as the source filed them. How the source made its calls: active means growth percent below 10; inactive means the rest.
# Columns and labels:
# Experiment in all cases: NCI-60 one-dose screen, 48 h (100 = growth as untreated, 0 = no growth, -100 = all killed)
# Conditions in all cases: 10 µM unless noted
# DU-145 prostate = system: DU-145 prostate
# K-562 leukemia = system: K-562 leukemia
# MALME-3M melanoma = system: MALME-3M melanoma
# MDA-MB-231 breast = system: MDA-MB-231 breast
# RXF 393 renal = system: RXF 393 renal
# SF-268 CNS = system: SF-268 CNS
# SF-295 CNS = system: SF-295 CNS
# SF-539 CNS = system: SF-539 CNS
# UACC-257 melanoma = system: UACC-257 melanoma
# M14 melanoma = system: M14 melanoma
Compound,growth (DU-145 prostate),growth (K-562 leukemia),growth (MALME-3M melanoma),growth (MDA-MB-231 breast),growth (RXF 393 renal),growth (SF-268 CNS),growth (SF-295 CNS),growth (SF-539 CNS),growth (UACC-257 melanoma),growth (M14 melanoma)
CCOC(=O)C1=C(C)NC(=O)NC1c1c(Cl)n(CCCl)c2ccccc12 (stereo not given),107%,99.3%,94.4%,105%,98.1%,88%,95.3%,97.2%,92.7%,98.2%
COc1cccc(CNc2ccc3ncnc(Nc4ccc(F)c(Cl)c4)c3c2)c1,54.3%,48.3%,58.1%,68.2%,65.9%,65.6%,79.4%,93.8%,49.2%,72.9%
Cc1csc(Nc2nc(-c3ccccn3)nc(C(Cl)(Cl)Cl)n2)n1,69.7%,87.8%,73.9%,80.3%,91.4%,82.8%,91%,94.2%,78.8%,83.7%
CCOC(=O)c1ccc(NC(=O)c2nc(-c3cc(OC)c(OC)c(OC)c3)n(-c3ccc(Cl)cc3)n2)cc1,102%,85.7%,91.4%,69.4%,86.3%,84%,96.9%,97%,96.5%,97.6%
O=C(/C=C/c1cccs1)Nc1ncc(Cc2ccccc2F)s1,11.4%,24%,40.5%,33.8%,-32.4% (active),55.9%,9.52% (active),-4.04% (active),58.6%,-3.15% (active)
CCCCCCCCCCCCCCCCOCCCOP(=O)(O)C1CCCN(O)C1=O (stereo not given),24.6%,19.4%,20.4%,42.7%,7.41% (active),5.39% (active),3.46% (active),-4.5% (active),18.2%,-3.96% (active)
O=C(Nc1nc2ccc(C(=O)N3CCN(/C=C/c4ccccc4)CC3)cc2s1)c1ccc(NCCc2ccccc2)c([N+](=O)[O-])c1,70.7%,-18.7% (active),-0.217% (active),66%,53.2%,63.2%,45.7%,71.7%,37.3%,12.9%
O=C(NNC(=O)c1ccc(NC(=O)c2ccccn2)cc1)Nc1ccc([N+](=O)[O-])cc1,106%,107%,98%,103%,99.9%,95.5%,98.9%,60.9%,106%,100%
COc1ccc2c(c1)c(-c1nc(-c3c[nH]c4ccncc34)cs1)cn2C,-68% (active),-60.8% (active),-92.9% (active),-81.8% (active),-83.8% (active),-78.7% (active),-76.1% (active),-96.9% (active),-79% (active),-84% (active)
COc1ccc(Cc2cnc(NC(=O)c3cc(C)oc3C)s2)cc1,40.7%,11.4%,52.5%,63.6%,16.4%,53.3%,39.4%,32.5%,57.3%,18.9%
CC(C)Cn1cnc2c(=O)[nH]c(N)nc21,109%,99.9%,98.3%,114%,94.4%,106%,99.2%,104%,84.1%,105%
CN(C)CCNC(=O)c1ccc(-c2nc3ccc4[nH]ncc4c3c3c2C2CCC3C2)cc1 (stereo not given),20.8%,20.7%,28.1%,2.4% (active),-30.9% (active),16.8%,40.9%,18.5%,58.7%,31.3%
CN(C)CCNC(=O)c1cc2c3cc(Cl)ccc3[nH]c2c2ncccc12,7.58% (active),-25.1% (active),-29.9% (active),30.3%,15.5%,13.5%,22.1%,5.06% (active),18.4%,-81% (active)
O=c1c2cccc3c(N4CCCC4)ccc(c32)c2nc3ccccc3n12,78.1%,76%,70.4%,77.1%,103%,92%,59.8%,91.3%,91.8%,91.5%
CCOC(=O)n1ccn(C)c1=S,112%,103%,102%,117%,115%,106%,92%,95.7%,97.3%,97%
C=C(CBr)[C@@H]1CC[C@]2(C(=O)O)CC[C@]3(C)[C@H](CC[C@@H]4[C@@]5(C)CCC(=O)C(C)(C)[C@@H]5CC[C@]43C)[C@@H]12,86.1%,50.4%,89.4%,81%,85.9%,83.1%,79.2%,99.2%,80.2%,80%
COc1cc(-c2cncn2-c2ccc(-c3nc4ccc(F)cc4s3)cc2)ccc1F,-7.18% (active),62.8%,99.3%,103%,52.5%,81.3%,90%,92.8%,79.7%,102%
Ic1ccc(OCCCCn2ccnc2)cc1,81.2%,37.6%,1.9% (active),68.6%,67.1%,83.3%,77.9%,83.8%,64.3%,49.6%
O=C1C(Cl)=C(NCCCCCCNC2=C(Cl)C(=O)c3ccccc3C2=O)C(=O)c2ccccc21,104%,69.7%,88.8%,78.2%,123%,98.2%,114%,115%,75%,87.9%
O=C(CN1CCCCC1)Nc1nc(-c2cc3ccccc3oc2=O)cs1,106%,90.9%,103%,103%,100%,94.1%,102%,103%,102%,107%
COc1ccc(/C=C(\C#N)n2nnc3cc(F)c(F)cc32)cc1,47.6%,8.72% (active),45.6%,64.9%,85.8%,68.6%,72.3%,44.5%,81.9%,6.43% (active)

Compound,growth (DU-145 prostate),growth (K-562 leukemia),growth (MALME-3M melanoma),growth (MDA-MB-231 breast),growth (RXF 393 renal),growth (SF-268 CNS),growth (SF-295 CNS),growth (SF-539 CNS),growth (UACC-257 melanoma),growth (M14 melanoma)
COc1ccc(/C=C/C(=O)c2cccc(OCCCCOc3cccc(C(=O)/C=C/c4ccc(OC)c(OC)c4)c3)c2)cc1OC,83.3%,50.7%,77.7%,87.7%,79.1%,76.2%,47%,87.7%,57.1%,78.6%
COc1ccc(-c2noc(C(=O)O)c2-c2cc(OC)c(OC)c(OC)c2)cc1,36.1%,12.6%,52.8%,57.1%,21.2%,40.5%,13.5%,3.15% (active),45.4%,11.7%
O=C(CN1C(=O)NC2NC(=O)NC21)N/N=C/c1ccccc1[N+](=O)[O-] (stereo not given),113%,104%,107%,114%,118%,107%,105%,95.2%,116%,102%
CC(=O)N1N=C(c2ccc(Nc3nc(Nc4ccccc4)nc(Nc4ccccc4)n3)cc2)CC1c1ccccc1 (stereo not given),97.6%,68.9%,78.7%,71.7%,137%,89.2%,85.6%,88.8%,113%,84.6%
C=C1C(=O)O[C@H]2[C@H]1CC/C(COC(=O)C(=O)c1cn(C)c3ccc(Cl)cc13)=C\CC[C@@]1(C)O[C@@H]21,-96% (active),3.09% (active),-65.6% (active),-68.7% (active),-97% (active),-65.1% (active),-65.4% (active),-70.9% (active),-84.1% (active),-77.3% (active)
O=C(Nc1ccc(Oc2cccc(Cl)c2)c(Cl)c1)c1cccnc1,16.1%,11.1%,50.1%,59%,-0.145% (active),53.4%,41.4%,-8.37% (active),64.2%,21.8%
Cc1c2cnccc2c(C)c2c1c1cc(C#N)ccc1n2C,3.34% (active),-8.24% (active),-77.4% (active),-23.5% (active),-85.1% (active),-8.27% (active),-11.7% (active),-61.7% (active),-29% (active),-83.3% (active)
N#Cc1c(-c2ccc(Cl)cc2)nc(NN2C(=O)c3ccccc3C2=O)nc1N1CCOCC1,107%,97%,109%,105%,107%,99.3%,101%,101%,108%,101%
COC(=O)c1c2c(c(C)[n+]([O-])c1C)C(=O)C(NCc1cccc(OC)c1)=CC2=O,54.8%,13.7%,-89.9% (active),5.97% (active),38.7%,36.8%,69.9%,11.4%,-25.5% (active),12.9%
C[PH+](c1nc2ccccc2nc1[PH+](C)C(C)(C)C)C(C)(C)C.C[PH+](c1nc2ccccc2nc1[PH+](C)C(C)(C)C)C(C)(C)C.[Au+].[Cl-] (stereo not given),-99.5% (active),1.72% (active),-67.1% (active),-90.3% (active),-87.9% (active),-91% (active),-88% (active),-91.6% (active),-88.3% (active),-100% (active)
O=C(O)c1cn(C2CC2)c2cc(N3CCN(C(=O)N(c4ccccc4)c4nc(-c5ccccc5)cs4)CC3)c(F)cc2c1=O,15.4%,9.77% (active),2.79% (active),-48% (active),8.65% (active),19%,-0.773% (active),-7.39% (active),1.71% (active),17.7%
CC1(C)CC(=O)C2=C(C1)N(c1ccc(OC(F)(F)F)cc1)C(N)=C(C#N)C2c1ccc(Br)cc1F (stereo not given),96.5%,75.5%,46.8%,61.2%,42.9%,36.6%,42.2%,75%,80.9%,79.1%
CCn1c(SCC(=O)N/N=C(\C)c2ccc(Cl)cc2)nc2c1c(=O)n(C)c(=O)n2C,108%,98%,100%,104%,106%,98%,101%,96.3%,103%,97.4%
C[C@@H](CO)[C@@H]1CCC=C2CC[C@]3(C)[C@H](CC[C@@H]4[C@@]5(C)CCCNC(C)(C)[C@@H]5CC[C@]43C)[C@H]21,62.4%,-19.9% (active),46.6%,59.9%,68%,82.2%,93.7%,57.8%,30.4%,30.9%
O=C1NC2(Nc3ccccc31)C(=O)Nc1c(Cl)cc(Cl)cc12 (stereo not given),117%,99.4%,102%,94.9%,115%,96.8%,101%,100%,110%,101%
Cc1ccc(-c2nc([P+](c3ccccc3)(c3ccccc3)c3ccccc3)c(S(=O)(=O)c3ccc(C)cc3)o2)cc1,25.5%,4.12% (active),-0.571% (active),3.47% (active),-28.6% (active),45.5%,81%,-65.6% (active),3.98% (active),19.3%
Cc1ccc(Nc2cc(N)nc(N)n2)cc1Cl,94%,74.4%,97.7%,102%,97.5%,88.7%,92.3%,96.7%,93.6%,93.5%
COc1ccc(Nc2nc(-c3cc(O)c(C)c(C)c3O)cs2)cc1,87.3%,23.9%,95.2%,88.5%,78.7%,64.7%,84.1%,81.6%,98.1%,76.2%
Cn1ccnc1C(=O)/C=C/c1ccc(C(=O)Nc2ccccc2O)cc1,45.6%,7.38% (active),57.8%,46.2%,21.7%,13.2%,6.78% (active),-19.3% (active),48.6%,71.5%
CCOC(=O)C1=C(c2ccccc2)N=C2SC=C(c3ccc(Cl)cc3)N2C1c1ccc(Br)cc1 (stereo not given),90.3%,84.1%,87.4%,68.5%,68.6%,77%,88.7%,94.9%,79%,83.7%
